# Results published in PubChem BioAssay (NCI).
# About 83,000 compounds went through this panel and 20% of them were active in at least one assay; those are over-represented in the sample as a whole.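 Note: values are percent growth. 100 is the growth of untreated cells, values between 100 and 0 indicate rising inhibition; between -100 and 0 indicates cell death.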 A number with no mark means an inactive call. Activity calls are given as the source filed them. The calls were made as follows: active = growth percent below 10; inactive = the rest.
# Legend:
# Assay in all cases: NCI-60 one-dose screen, 48 h (100 = growth as untreated, 0 = no growth, -100 = all killed)
# Conditions in all cases: 10 µM unless noted
# HCT-15 colon = test system: HCT-15 colon
# HT29 colon = test system: HT29 colon
# SNB-75 CNS = test system: SNB-75 CNS
# SNB-19 CNS = test system: SNB-19 CNS
# U251 CNS = test system: U251 CNS
# PC-3 prostate = test system: PC-3 prostate
# SK-MEL-5 melanoma = test system: SK-MEL-5 melanoma
# UACC-62 melanoma = test system: UACC-62 melanoma
# LOX IMVI melanoma = test system: LOX IMVI melanoma
# SK-MEL-28 melanoma = test system: SK-MEL-28 melanoma
# SK-MEL-2 melanoma = test system: SK-MEL-2 melanoma
# EKVX NSCLC = test system: EKVX NSCLC
# SN12C renal = test system: SN12C renal
# UO-31 renal = test system: UO-31 renal
# TK-10 renal = test system: TK-10 renal
# ACHN renal = test system: ACHN renal
# CAKI-1 renal = test system: CAKI-1 renal
# A498 renal = test system: A498 renal
# CCRF-CEM leukemia = test system: CCRF-CEM leukemia
# MOLT-4 leukemia = test system: MOLT-4 leukemia
SMILES,growth (HCT-15 colon),growth (HT29 colon),growth (SNB-75 CNS),growth (SNB-19 CNS),growth (U251 CNS),growth (PC-3 prostate),growth (SK-MEL-5 melanoma),growth (UACC-62 melanoma),growth (LOX IMVI melanoma),growth (SK-MEL-28 melanoma),growth (SK-MEL-2 melanoma),growth (EKVX NSCLC),growth (SN12C renal),growth (UO-31 renal),growth (TK-10 renal),growth (ACHN renal),growth (CAKI-1 renal),growth (A498 renal),growth (CCRF-CEM leukemia),growth (MOLT-4 leukemia)
Cc1ccc2c(c1)C(C)Cc1c(Cl)ncnc1N2C (stereo not given),8.93% (active),-8.76% (active),50.3%,30.4%,17.9%,14.1%,-86.7% (active),7.38% (active),-58.1% (active),27.1%,-21.4% (active),22.2%,32.8%,18%,18.3%,32%,31%,-19.2% (active),49.7%,13.6%
CC(C)c1ccc(/C=N/N=C(N)N)cc1,89.6%,70.6%,76.9%,97.1%,89.7%,48.4%,91.7%,95.8%,83.6%,85.9%,102%,87.1%,93.8%,73.2%,95.1%,83.2%,50.9%,106%,35.7%,45.7%
COc1ccc2c3ccnc(C(F)(F)F)c3n(CCCCN)c2c1,62.9%,22.6%,49.2%,68%,46.4%,22.8%,70.7%,39.2%,32.3%,38.6%,55.3%,45.7%,51.6%,13.4%,61.3%,26.8%,29.6%,17%,72.7%,51%
COCCCNc1nc(NC(=O)c2cc(Br)cc(C(F)(F)F)c2)cc(-c2cccnc2)n1,85.9%,83.7%,115%,95.9%,85.9%,70.6%,70.6%,90.5%,104%,98.6%,80.6%,96%,89.1%,60.6%,95.8%,87.4%,81.4%,76.2%,80.8%,80.1%
COc1ccc(C2NC(=O)C(C#N)c3c2sc2c(F)cccc32)cc1 (stereo not given),33.6%,50.5%,13.6%,42.7%,47.3%,52.4%,60.6%,36.4%,45.6%,52.6%,60%,62.8%,61.5%,36.8%,113%,43.6%,40%,32.2%,44%,49.1%
Cc1ccc2c(n1)C(=O)C(Cl)=C(Nc1ccc(N3CCN(C)CC3)cc1)C2=O,70.4%,66.4%,-53.8% (active),94.6%,8.47% (active),68.7%,10.4%,-49.4% (active),-95.4% (active),30.3%,68.4%,-81.8% (active),-88.5% (active),-97.4% (active),100%,-93.8% (active),-100% (active),101%,-6.24% (active),-25.6% (active)
CCOC(=O)C(=Cc1ccccc1[N+](=O)[O-])C(=O)OCC,5.68% (active),11.4%,-7.8% (active),59.6%,23.4%,47%,20.4%,32.3%,-18.5% (active),33.7%,12%,68.6%,24.5%,41.5%,22.1%,16.9%,24.1%,122%,2.19% (active),11.1%
O=c1cc(-c2ccccc2)oc2cc(OCc3cn(Cc4ccc(F)cc4)nn3)cc(O)c12,94.4% [100 µM],100% [100 µM],-65.9% [100 µM] (active),-32.7% [100 µM] (active),-16.9% [100 µM] (active),76% [100 µM],84.5% [100 µM],53.2% [100 µM],78.5% [100 µM],93.6% [100 µM],-39.8% [100 µM] (active),60.1% [100 µM],58.1% [100 µM],67% [100 µM],0.593% [100 µM] (active),5.21% [100 µM] (active),58.7% [100 µM],63.1% [100 µM],109% [100 µM],95.5% [100 µM]
COC(=O)[C@@H](NC(=O)NC(=O)NC(=O)CI)C(C)C,37%,60.2%,102%,94.5%,100%,85.5%,85.2%,83.1%,-77.4% (active),91.7%,87.4%,95.7%,90.1%,-15.4% (active),89.8%,79.8%,-61.6% (active),87.9%,-32.9% (active),10.6%
COc1ccc(/C=C2\N=C(Nc3ccccc3)N(NC(=O)c3ccccn3)C2=O)cc1,91.6%,112%,72.4%,87.2%,95.8%,101%,93.4%,86.2%,95.5%,102%,102%,91.5%,94.7%,72.3%,127%,99.4%,87.5%,81.5%,99.2%,76.7%
Cn1cc(-c2nnc(-c3ccccc3)s2)c2cc(Br)cnc21,77.6%,95%,29.9%,87.9%,92%,84.9%,74.1%,69.5%,83.3%,97.6%,100%,62.6%,90.1%,61.5%,88.2%,66.7%,53%,60.2%,-12.6% (active),83.4%
CCOc1cccc2c(NC(C)CCCN(CC)CC)c(C)cnc12 (stereo not given),99.1%,85.1%,67.9%,102%,103%,85.9%,108%,108%,90.2%,126%,105%,104%,95.2%,73.3%,101%,109%,103%,97.7%,108%,93.2%
O=c1[nH]c(CN2CCN(c3cccc(Cl)c3)CC2)nc2cc(Cl)ccc12,94.4%,106%,80.5%,91.3%,94.6%,90.6%,99.4%,93.8%,92.5%,102%,46.7%,105%,89.3%,9.86% (active),106%,97.5%,99.4%,114%,105%,120%
CC(C)OC(=O)Nc1cc(F)ccc1F,105%,98.3%,95.3%,96.2%,100%,99.7%,101%,94.1%,106%,102%,112%,98.8%,99.5%,89.7%,97.7%,100%,96.5%,96.9%,103%,101%
CCOC(=O)c1nn(C2CCCCO2)c2ccc(NS(=O)(=O)c3ccc(C)cc3)cc12 (stereo not given),105%,102%,80.5%,99.6%,90.6%,92.6%,98.7%,86.6%,99.3%,101%,106%,102%,93.6%,82.7%,111%,94.3%,77.8%,62.9%,98.9%,86.2%
